Targets with a hit are over-represented here; the source holds about 7,900 in all. About 0.6% of all pairs of compound and target were hits.
Key:
Assay in all cases: log2 fold change, soluble protein after heating vs DMSO (PISA); higher = thermal stabilisation; K562 cells, 10 uM, 30 min; active = over 0.2 and 3.5 SD of the protein, either way, in both replicates (recomputed)
[1] = compound: C1COCCN1CCN2C3=CC=CC=C3N=C2NC(=O)C4=CC(=CC=C4)[N+](=O)[O-] [IRAK-1-4 Inhibitor I]
Summary of the method: (§1)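 K562 cells at 2×10^6 cells/mL were treated for 30 min with 10 μM compound, and aliquots were heated for 3 min over 48°C-58°C before pooling. Extraction used PBS with 0.5% NP-40 at 4°C, and soluble protein was the supernatant after 21,000xg for 90 min, measured by TMTpro 16plex LC-MS/MS with channel sums equalised. Thermal stability values, relative to control samples and from duplicates, are log2 fold changes.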

[2] = compound: C=CC(=O)N1CCC[C@@H](n2nc(-c3ccc(Oc4ccccc4)cc3)c3c(N)ncnc32)C1 [ibrutinib]
Summary of the method: as §1

[3] = compound: CC(=O)c1cnc2ccc(-c3cc(Cl)c(O)c(Cl)c3)nc2c1N[C@H]1CC[C@H](CN(C)C)CC1
Summary of the method: as §1

[4] = compound: CC(C)(C)Cn1c(N)nc2ccc(-c3[nH]c(C(C)(C)C)nc3-c3ccc(F)cc3)nc21 [ralimetinib]
Summary of the method: as §1

[5] = compound: CC(C)(O)CC(=O)NCCn1ccc2ncnc(Nc3ccc(Oc4cccc(C(F)(F)F)c4)c(Cl)c3)c21
Summary of the method: as §1

[6] = compound: CC(C)C1=C2N=C(C=C(N2N=C1)NCC3=CC=CC=C3)NCCCCCCN
Summary of the method: as §1

[7] = compound: CC(C)C[C@@H](C=O)NC(=O)[C@H](CC(C)C)NC(=O)[C@H](CC(C)C)NC(=O)OCc1ccccc1
Summary of the method: as §1

[8] = compound: CC(C)N(C[C@H]1O[C@@H](n2cnc3c(N)ncnc32)[C@H](O)[C@@H]1O)[C@H]1C[C@@H](CCc2nc3cc(C(C)(C)C)ccc3[nH]2)C1 [pinometostat]
Summary of the method: as §1

[9] = compound: CC1=C(C(CC(=O)N1)C2=CC=C(C=C2)C(F)(F)F)C(=O)NC3=C(C=C4C(=C3)C=NN4)F
Summary of the method: as §1

[10] = compound: CC1=C(C2=C(C=C1)C(=O)C3=CC=CC=C3N2CCCN)C
Summary of the method: as §1

[11] = compound: CC1=C(C=C(C=C1)NC(=O)C2=CC(=CC=C2)C(C)(C)C#N)NC3=CC4=C(C=C3)N=CN(C4=O)C
Summary of the method: as §1

[12] = compound: CC1=C(C=C(C=C1)NC(=O)C2=CC(=CC=C2)N(C)C)NC(=O)C3=CC=C(C=C3)O
Summary of the method: as §1

[13] = compound: CC1=CC=C(C=C1)SC2=C3C=C(SC3=CN=C2)C(=O)N
Summary of the method: as §1

[14] = compound: CC1=NC(=CC=C1)C2=C(N=C(N2)C(C)(C)C)C3=CC4=NC=CN=C4C=C3
Summary of the method: as §1

[15] = compound: CCCCN(Cc1ccc(C(=O)NO)cc1)C(=O)Nc1ccccc1 [Nexturastat A]
Summary of the method: as §1

[16] = compound: CCCS(=O)(=O)Nc1ccc(F)c(C(=O)c2c[nH]c3ncc(-c4ccc(Cl)cc4)cc23)c1F [vemurafenib]
Summary of the method: as §1

[17] = compound: CCCS(=O)(=O)Nc1ccc(F)c(C(=O)c2c[nH]c3ncc(Cl)cc23)c1F
Summary of the method: as §1

[18] = compound: CCCc1cc(C)[nH]c(=O)c1CNC(=O)c1cc(-c2ccnc(N3CCN(C)CC3)c2)cc2c1cnn2C(C)C
Summary of the method: as §1

[19] = compound: CCN(CC)Cc1ccc2cc(COC(=O)Nc3ccc(C(=O)NO)cc3)ccc2c1 [givinostat]
Summary of the method: as §1

[20] = compound: CCN(CCCOc1ccc2c(Nc3cc(CC(=O)Nc4cccc(F)c4)[nH]n3)ncnc2c1)CCOP(=O)(O)O [barasertib]
Summary of the method: as §1

Measured: log2 fold change

ELOVL1 (UniProt Q9BW60)
UniProt Q9BW60, sequence (Q9BW60 whole entry, looked up): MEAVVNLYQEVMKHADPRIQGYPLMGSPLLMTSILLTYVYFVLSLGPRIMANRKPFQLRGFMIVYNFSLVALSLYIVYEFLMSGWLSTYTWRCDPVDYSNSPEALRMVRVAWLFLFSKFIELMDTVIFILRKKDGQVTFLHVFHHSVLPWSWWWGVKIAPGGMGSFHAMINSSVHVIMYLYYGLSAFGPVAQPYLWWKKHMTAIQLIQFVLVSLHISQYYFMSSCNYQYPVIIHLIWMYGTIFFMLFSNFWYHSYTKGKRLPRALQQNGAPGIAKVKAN
inactive: [1] 0.079 | [2] -0.006 | [3] 0.018 | [4] 0.029 | [5] -0.197 | [7] 0.036 | [8] 0.063 | [9] 0.016 | [10] 0.099 | [11] -0.035 | [12] -0.065 | [13] 0.064 | [14] 0.044 | [15] 0.03 | [16] -0.032 | [17] 0.116 | [18] -0.063 | [19] 0.067 | [20] 0.028
active: [6] -0.628

CTSZ (UniProt Q9UBR2)
UniProt Q9UBR2, sequence (Q9UBR2 whole entry, looked up): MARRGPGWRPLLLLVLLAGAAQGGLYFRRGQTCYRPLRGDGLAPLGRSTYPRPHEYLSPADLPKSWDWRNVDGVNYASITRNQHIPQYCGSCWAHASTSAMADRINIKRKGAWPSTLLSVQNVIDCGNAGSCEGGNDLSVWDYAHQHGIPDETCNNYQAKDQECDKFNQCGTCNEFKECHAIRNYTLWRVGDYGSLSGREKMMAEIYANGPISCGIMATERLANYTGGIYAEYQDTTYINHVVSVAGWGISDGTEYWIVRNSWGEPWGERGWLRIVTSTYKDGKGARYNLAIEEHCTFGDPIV
active: [6] -0.395
inactive: [1] 0.008 | [2] -0.02 | [3] 0.053 | [4] -0.062 | [5] 0 | [7] 0.082 | [8] -0.076 | [9] 0.015 | [10] -0.036 | [11] -0.009 | [12] -0.004 | [13] 0.025 | [14] 0.002 | [15] -0.009 | [16] -0.026 | [17] -0.045 | [18] -0.017 | [19] 0.152 | [20] 0.027

FAM122A (UniProt Q96E09)
UniProt Q96E09, sequence (Q96E09 whole entry, looked up): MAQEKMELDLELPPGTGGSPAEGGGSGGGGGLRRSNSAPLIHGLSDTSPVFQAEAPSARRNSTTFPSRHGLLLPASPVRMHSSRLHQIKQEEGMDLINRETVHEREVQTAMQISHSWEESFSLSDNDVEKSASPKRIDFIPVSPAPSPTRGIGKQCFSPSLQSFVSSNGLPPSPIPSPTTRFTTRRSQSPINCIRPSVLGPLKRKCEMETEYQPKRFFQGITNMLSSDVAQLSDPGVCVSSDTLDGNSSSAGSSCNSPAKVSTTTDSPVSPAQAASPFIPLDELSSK
inactive: [1] 0.002 | [2] 0.016 | [3] -0.015 | [4] -0.053 | [5] 0.105 | [6] 0.066 | [7] 0.016 | [8] -0.008 | [9] 0.007 | [10] -0.117 | [11] -0.01 | [12] -0.005 | [13] 0.045 | [14] -0.006 | [15] 0.107 | [16] -0.017 | [17] 0.095 | [18] 0.026 | [19] 0.064 | [20] -0.016

ECH1 (UniProt Q13011)
UniProt Q13011, sequence (Q13011 whole entry, looked up): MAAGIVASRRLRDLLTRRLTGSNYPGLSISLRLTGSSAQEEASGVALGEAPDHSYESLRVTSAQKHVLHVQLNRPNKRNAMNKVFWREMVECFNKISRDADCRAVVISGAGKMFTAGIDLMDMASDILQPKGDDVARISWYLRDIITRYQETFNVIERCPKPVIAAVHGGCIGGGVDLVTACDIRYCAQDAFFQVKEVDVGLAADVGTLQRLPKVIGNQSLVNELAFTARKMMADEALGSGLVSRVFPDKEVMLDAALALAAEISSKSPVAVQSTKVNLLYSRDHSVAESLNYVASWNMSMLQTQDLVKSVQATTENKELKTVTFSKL
inactive: [1] 0.056 | [2] -0.003 | [3] -0.058 | [4] 0.087 | [5] -0.112 | [6] -0.164 | [7] -0.033 | [8] 0.003 | [9] 0.086 | [10] 0.076 | [11] 0.005 | [12] -0.027 | [13] 0.044 | [14] 0.014 | [15] -0.032 | [16] 0.012 | [17] -0.003 | [18] -0.065 | [19] 0.129 | [20] 0.035

CWC27 (UniProt Q6UX04)
UniProt Q6UX04, sequence (Q6UX04 whole entry, looked up): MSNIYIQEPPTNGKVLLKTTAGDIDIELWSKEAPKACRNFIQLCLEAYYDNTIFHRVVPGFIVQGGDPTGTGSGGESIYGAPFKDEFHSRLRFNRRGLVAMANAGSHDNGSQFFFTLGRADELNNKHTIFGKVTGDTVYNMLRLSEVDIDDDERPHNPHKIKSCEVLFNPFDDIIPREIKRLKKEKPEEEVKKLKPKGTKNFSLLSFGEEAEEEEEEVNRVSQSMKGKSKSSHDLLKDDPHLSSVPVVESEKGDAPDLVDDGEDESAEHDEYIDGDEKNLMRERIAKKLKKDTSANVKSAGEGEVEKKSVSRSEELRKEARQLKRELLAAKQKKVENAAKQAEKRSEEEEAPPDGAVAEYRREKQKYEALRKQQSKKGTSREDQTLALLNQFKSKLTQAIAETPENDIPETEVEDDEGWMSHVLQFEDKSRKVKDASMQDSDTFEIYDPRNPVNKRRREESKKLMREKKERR
inactive: [1] -0.045 | [2] -0.111 | [3] -0.133 | [4] 0.048 | [5] -0.08 | [6] 0.018 | [7] -0.007 | [8] -0.023 | [9] -0.045 | [10] 0.199 | [11] -0.001 | [12] -0.035 | [13] 0.002 | [14] 0.021 | [15] -0.029 | [16] 0.128 | [17] 0.112 | [18] 0.009 | [19] 0.082 | [20] 0.073

DCTPP1 (UniProt Q9H773)
UniProt Q9H773, sequence (Q9H773 whole entry, looked up): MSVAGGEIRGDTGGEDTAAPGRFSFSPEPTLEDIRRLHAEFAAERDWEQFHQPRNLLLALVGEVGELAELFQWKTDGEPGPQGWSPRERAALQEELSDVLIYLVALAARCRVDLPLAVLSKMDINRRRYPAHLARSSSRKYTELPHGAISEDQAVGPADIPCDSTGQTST
inactive: [1] 0.017 | [2] 0.011 | [3] 0.03 | [4] 0.062 | [5] -0.039 | [6] 0.075 | [7] -0.105 | [8] -0.067 | [9] 0.061 | [10] 0.165 | [11] 0.003 | [12] -0.078 | [13] 0.009 | [14] 0.008 | [15] 0.067 | [16] 0.126 | [17] -0.043 | [18] -0.009 | [19] -0.019 | [20] 0.059

DNAJC1 (UniProt Q96KC8)
UniProt Q96KC8, sequence (Q96KC8 whole entry, looked up): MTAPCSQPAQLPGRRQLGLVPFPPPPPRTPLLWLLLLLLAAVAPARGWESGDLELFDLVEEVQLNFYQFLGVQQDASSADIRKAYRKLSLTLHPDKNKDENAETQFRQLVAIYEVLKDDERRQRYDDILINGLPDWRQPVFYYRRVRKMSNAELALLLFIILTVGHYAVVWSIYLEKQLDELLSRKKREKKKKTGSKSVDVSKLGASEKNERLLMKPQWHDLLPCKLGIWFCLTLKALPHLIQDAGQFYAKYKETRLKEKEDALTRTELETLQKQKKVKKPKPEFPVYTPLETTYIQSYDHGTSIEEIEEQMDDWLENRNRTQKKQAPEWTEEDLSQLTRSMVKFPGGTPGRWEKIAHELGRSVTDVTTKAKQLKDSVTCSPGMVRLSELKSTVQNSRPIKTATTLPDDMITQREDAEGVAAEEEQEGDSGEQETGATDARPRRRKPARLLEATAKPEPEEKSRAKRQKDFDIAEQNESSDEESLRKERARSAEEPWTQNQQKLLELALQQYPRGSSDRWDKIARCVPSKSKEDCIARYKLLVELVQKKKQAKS
active: [6] -0.462
inactive: [1] 0.017 | [2] 0.02 | [3] -0.026 | [4] -0.081 | [5] -0.117 | [7] 0.025 | [8] -0.037 | [9] -0.012 | [10] 0.019 | [11] 0.027 | [12] 0 | [13] 0.014 | [14] 0.049 | [15] -0.079 | [16] -0.007 | [17] 0.037 | [18] -0.13 | [19] -0.013 | [20] 0.047

EXOC8 (UniProt Q8IYI6)
UniProt Q8IYI6, sequence (Q8IYI6 whole entry, looked up): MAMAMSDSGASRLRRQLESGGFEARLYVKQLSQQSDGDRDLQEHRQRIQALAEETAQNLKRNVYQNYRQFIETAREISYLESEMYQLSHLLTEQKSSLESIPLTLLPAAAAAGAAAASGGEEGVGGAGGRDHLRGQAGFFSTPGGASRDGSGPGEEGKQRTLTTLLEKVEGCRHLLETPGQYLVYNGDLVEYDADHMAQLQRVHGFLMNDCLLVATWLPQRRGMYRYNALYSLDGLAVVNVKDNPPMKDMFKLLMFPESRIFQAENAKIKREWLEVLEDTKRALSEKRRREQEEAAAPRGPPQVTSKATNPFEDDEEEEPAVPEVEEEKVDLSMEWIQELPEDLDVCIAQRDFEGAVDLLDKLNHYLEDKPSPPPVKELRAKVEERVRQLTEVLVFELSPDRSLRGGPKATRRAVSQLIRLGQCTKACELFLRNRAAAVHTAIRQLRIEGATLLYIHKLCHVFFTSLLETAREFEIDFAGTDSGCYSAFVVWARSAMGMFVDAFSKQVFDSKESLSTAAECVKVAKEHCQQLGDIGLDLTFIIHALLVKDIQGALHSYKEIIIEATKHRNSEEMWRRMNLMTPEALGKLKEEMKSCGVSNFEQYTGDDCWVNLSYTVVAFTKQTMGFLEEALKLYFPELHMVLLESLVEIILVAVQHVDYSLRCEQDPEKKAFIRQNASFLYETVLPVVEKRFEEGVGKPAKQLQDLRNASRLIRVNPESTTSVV
active: [6] -0.317
inactive: [1] -0.094 | [2] -0.001 | [3] 0.014 | [4] 0.049 | [5] -0.128 | [7] -0.032 | [8] 0.051 | [9] 0.026 | [10] -0.002 | [11] 0.035 | [12] -0.085 | [13] 0.037 | [14] 0.016 | [15] -0.087 | [16] 0.048 | [17] 0.01 | [18] -0.091 | [19] 0.028 | [20] 0.048
